PubChem BioAssay AID1851 (National Center for Advancing Translational Sciences (NCATS), 2009)
Screen size: about 16,000 compounds; about 2,600 (16%) were called active. Inconclusive results (about 20%) are left out. The call rests on the fitted dose curve; in most records, active means well fitted curve in the direction sought with a large enough effect; inconclusive means small, poorly fitted or top-dose-only effect, or effect the other way; inactive means no such curve, though single readings can be large or run the other way. Not all results are given here. The source holds several records for some structures; these can differ, active in one and inactive in another.

These compounds were tested against Cytochrome P450 2D6 (Homo sapiens) (UniProt P10635) (assay: Cytochrome panel assay with activity outcomes). Settings: recombinant CYP, pro-luciferin dealkylation, luminescence, p450-cyp2d6; series mostly up to 57.1 µM; activity, negative = inhibition: at the top concentration.
Sequence of Cytochrome P450 2D6 (Homo sapiens) (P10635 whole entry, looked up): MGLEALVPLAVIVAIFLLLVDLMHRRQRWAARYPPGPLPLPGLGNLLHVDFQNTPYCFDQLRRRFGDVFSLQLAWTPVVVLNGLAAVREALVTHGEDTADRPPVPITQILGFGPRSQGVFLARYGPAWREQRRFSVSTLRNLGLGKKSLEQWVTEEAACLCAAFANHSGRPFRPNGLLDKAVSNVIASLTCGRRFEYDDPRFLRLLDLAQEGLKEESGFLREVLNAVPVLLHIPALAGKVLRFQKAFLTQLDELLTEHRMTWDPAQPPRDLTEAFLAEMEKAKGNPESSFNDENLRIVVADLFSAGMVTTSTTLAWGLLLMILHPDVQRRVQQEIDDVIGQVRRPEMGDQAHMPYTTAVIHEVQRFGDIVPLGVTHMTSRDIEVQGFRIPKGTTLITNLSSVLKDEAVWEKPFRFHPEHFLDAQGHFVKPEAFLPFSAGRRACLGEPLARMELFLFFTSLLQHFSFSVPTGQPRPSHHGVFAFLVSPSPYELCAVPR
On the % scale 0 is the no-effect control and ±100 the full control effect.

Row | SMILES | AC50 | activity, negative = inhibition
1 | COc1ccc(N=C2S/C(=C\c3ccc(C)s3)C(=O)N2CC(C)C)cc1 |  | 1.59% (inactive)
2 | C1CCc2nnnn2CC1 |  | -1.71% (inactive)
3 | NS(=O)(=O)c1cc2c(cc1C(F)(F)F)N[C@H](Cc1ccccc1)NS2(=O)=O |  | -5.27% [at 25.6 µM] (inactive)
4 | CS(=O)(=O)N1CCC2(CCCN(C(c3ccccc3)c3ccccc3)C2)CC1 | 5.01 µM (active) | 
5 | Cn1cccc1C(=O)N1CCC2(CC1)CCN(c1ccccn1)CC2 |  | -9.95% (inactive)
6 | C[C@@H](C[C@H](N)C(=O)O)C(=O)O |  | 14.5% [at 11.4 µM] (inactive)
7 | COCCn1c(=O)c(-c2ccc(F)cc2)nc2cnc(Oc3ccccc3)nc21 |  | -2.23% (inactive)
8 | CCn1c(-c2ccccc2Cl)nn(CC(=O)Nc2ccccc2OC)c1=S |  | -8.99% (inactive)
9 | O=C(NCCCN1CCN(Cc2ccccc2)CC1)C1CCN(S(=O)(=O)N2CCCC2)CC1 | 3.98 µM (active) | 
10 | Cn1c(C(=O)O)c(CC(=O)NCC2COc3ccccc3O2)c2ccccc21 (stereo unspecified) |  | -7.48% (inactive)
11 | C/C(=N/NC(=O)c1ccc(C)s1)c1cccc(NC(=O)COc2ccc(Cl)cc2C)c1 |  | -16.1% (inactive)
12 | N#Cc1cc(-c2ccc(Cl)cc2)cnc1Sc1ccccc1 |  | 0.543% (inactive)
13 | S=c1c2[nH]cnc2ncn1CCSc1ncnc2nc[nH]c12 |  | 8.54% [at 11.4 µM] (inactive)
14 | CCCc1nnc(SCC(=O)N2CCCCC2)n1CC1CCCO1 (stereo unspecified) |  | -8.47% (inactive)
15 | CSC1=C(C#N)C(c2ccccc2Cl)C2=C(N1)c1ccccc1C2=O (stereo unspecified) |  | -20.8% (inactive)
16 | CCC/C=C(\CCC)C(NC(=O)OCC(C)C)c1ccc(C(=O)OC)cc1 (stereo unspecified) |  | -9.01% (inactive)
17 | COc1ccc(NC(=O)N2CC[C@@]3(CCCN(C(=O)c4c(C)noc4C)C3)C2)cc1 |  | 18.1% (inactive)
18 | CSc1nc(-c2ccc(C)cc2)[nH]c1S(=O)(=O)c1ccccc1 |  | -14.3% (inactive)
19 | CCNc1ncc2nc(-c3ccc(OC)cc3)c(=O)n(Cc3cccs3)c2n1 |  | -0.478% (inactive)
20 | CS(=O)(=O)N1CCC2(CC1)CN(c1ccccc1)C2 | 1.26 µM (active) | 
21 | CCCCc1ccc(-c2csc(/C(C#N)=C/c3ccc(C)o3)n2)cc1 |  | -2.34% (inactive)
22 | COCCn1c(=O)c(-c2ccc(Cl)cc2)nc2cnc(Oc3ccccc3)nc21 |  | -2% (inactive)
23 | Cc1cc(C)n(-c2nc(NC(C)C)nc(NC(C)C)n2)n1 |  | 1.57% (inactive)
24 | Cc1cccc(NC(=O)CC2Nc3cccc4cccc(c34)NC2=O)c1 (stereo unspecified) | 14.1 µM (active) | 

Row | SMILES | AC50 | activity, negative = inhibition
25 | OC[C@@H]1O[C@@H](n2cnc3c(NC4CCCC4)ncnc32)[C@H](O)[C@H]1O |  | -1.52% (inactive)
26 | COc1ccccc1N1CCN(CCCCNS(=O)(=O)c2cccc3c(N(C)C)cccc23)CC1 | 15.8 µM (active) | 
27 | Cc1ccc(-c2noc(-c3cc4ccccc4oc3=O)n2)cc1 |  | -11.3% (inactive)
28 | N#C/C(=C\c1cc(Cl)cc(Cl)c1O)C(=O)NC1CCCCC1 |  | -19.5% (inactive)
29 | C[C@H]1CC[C@H]2C(=O)N[C@H](Cc3ccccc3)C(=O)N2[C@@H]1c1ccccc1 |  | -17.6% [at 11.4 µM] (inactive)
30 | N#C/C(=N\O)c1nc(-c2ccccc2)cs1 |  | 1.46% (inactive)
31 | CCOC(=O)c1nnn(-c2nc(OC)nc(N3CCCCC3)n2)c1-c1ccccc1 | 17.8 µM (active) | 
32 | CNc1nc(C)cc(C)c1S(=O)(=O)c1ccc(C)cc1 |  | 11.4% (inactive)
33 | CN(C)CCNC(=O)c1cc(Br)ccc1Cl |  | -18.4% (inactive)
34 | CCCNC(=O)OC[C@@H]1O[C@H](CCO/N=C(\C)CCN2CCc3nc(-c4ccccc4)c(-c4ccccc4)cc3C2)C=C[C@@H]1Oc1ccc(OC)cc1 |  | -6.26% [at 11.4 µM] (inactive)
35 | CC(=O)N1CCC2(CC1)CCN(C(=O)Nc1cccc(F)c1)CC2 | 3.16 µM (active) | 
36 | CCOC(=O)Nc1ccc(C(=O)NCC2CCCO2)cc1 (stereo unspecified) |  | -3.41% (inactive)
37 | CCNc1ncc2nc(-c3ccc(Cl)cc3)c(=O)n(Cc3cccc(OC)c3)c2n1 |  | 1.73% (inactive)
38 | COc1ccc(CCNC(=O)C2CCN(S(=O)(=O)N3CC(C)CC(C)C3)CC2)cc1OC (stereo unspecified) |  | 0.862% (inactive)
39 | O=C1C2C3C=CC(C2C(=O)N1CN1CCOCC1)C1C2C(=O)N(CN4CCOCC4)C(=O)C2C31 (stereo unspecified) |  | 17.4% [at 11.4 µM] (inactive)
40 | CCOc1ccc(NC(=S)N(Cc2ccc(Cl)cc2)Cc2ccco2)cc1 | 7.94 µM (active) | 
41 | O=C(NC1CCCCC1)C(c1cccs1)N(C(=O)C(F)(F)F)c1ccccc1 (stereo unspecified) | 10 µM (active) | 
42 | COC(=O)CN(c1ccccn1)S(=O)(=O)c1ccccc1 |  | 9.48% (inactive)
43 | Cc1cc(C(C)(C)C)c(OCCCN2CCOCC2)c(C(C)(C)C)c1 | 2 µM (active) | 
44 | C#CCCCO/N=C1/C[C@@H](O)[C@@H](O)[C@@H]2[C@@H]3C(=O)N(C[C@@H]4CCCO4)C(=O)[C@H]3CC[C@H]12 |  | -7.06% [at 11.4 µM] (inactive)
45 | Cc1cc(C)c(C#N)c(Oc2ccc(F)cc2)n1 |  | 9.74% (inactive)
46 | COc1ccc(-c2cc(C(F)(F)F)n3nc(C(=O)N4CCCCC4)cc3n2)cc1 |  | -17.1% (inactive)
47 | NS(=O)(=O)c1ccc(NCc2nc3ccccc3[nH]2)cc1 |  | -10.2% [at 11.4 µM] (inactive)
48 | CN1CCCC2(CCN(C(=O)c3cc(C(F)(F)F)cc(C(F)(F)F)c3)CC2)C1 |  | -5.92% (inactive)

Row | SMILES | AC50 | activity, negative = inhibition
49 | Cc1cc(C)c(NC(=O)CSc2nnc(Cc3cccn3C)n2-c2ccc(F)cc2)c(C)c1 |  | -28.9% (inactive)
50 | CC(=O)OC[C@H]1O[C@@H](O/N=C(\C)CCN2CCc3nc(-c4ccccc4)c(-c4ccccc4)cc3C2)[C@H](OC(C)=O)[C@@H](OC(C)=O)[C@H]1OC(C)=O | 3.16 µM (active) | 
51 | O=C(CSc1n[nH]c(-c2ccccc2O)n1)N1CCCc2ccccc21 | 25.1 µM (active) | 
52 | CCCC[C@@H]1C[C@H]1C(NC(=O)c1ccccc1)c1ccccc1 (stereo partly specified) |  | -3.89% (inactive)
53 | Cn1c(=O)c2[nH]c(CCC(=O)O)nc2n(C)c1=O |  | -4.99% [at 11.4 µM] (inactive)
54 | COC(=O)C1=C(CSc2nncn2C)NC(=O)NC1c1ccc(F)cc1 (stereo unspecified) |  | 6.47% (inactive)
55 | COC(=O)[C@@]1(Cc2ccc(OC)cc2)[C@H]2c3cc(C(=O)N4CCCC4)n(Cc4ccc(Cl)c(C(F)(F)F)c4)c3C[C@H]2CN1C(=O)c1ccccc1 |  | -5.8% (inactive)
56 | COCCn1c(=O)c(-c2cn(C)c3ccccc23)nc2cnc(Oc3ccc(OC)cc3)nc21 |  | -4.68% (inactive)
57 | C[C@@H](Cc1cccc(C(F)(F)F)c1)NCCOC(=O)c1ccccc1 | 0.0158 µM (active) | 
58 | COc1ccc(S(=O)(=O)N2CCC(C(=O)NCC3CCCO3)CC2)cc1C (stereo unspecified) |  | -4.05% (inactive)
59 | CC(C)NC(=O)N1CCCC2(CCN(C(=O)c3cccn3C)CC2)C1 |  | -1.09% (inactive)
60 | O=C(Nc1ccccc1)N1CC2(CCN(C(=O)c3cnccn3)CC2)C1 |  | -6.12% (inactive)
61 | O=C(O)/C=C\c1ccc(O)c(O)c1 |  | 4.2% [at 25.6 µM] (inactive)
62 | CC1CCCC(NC(=O)CCn2c(=O)oc3ccccc32)C1C (stereo unspecified) |  | -7.45% (inactive)
63 | Cn1c(=O)c(-c2cccs2)nc2cnc(N3CCNCC3)nc21 |  | -7.69% (inactive)
64 | O=C(O)[C@@H](O)[C@@H](O)[C@@H](O[C@H]1O[C@@H](CO)[C@@H](O)[C@@H](O)[C@@H]1O)[C@@H](O)CO |  | 0.496% [at 25.6 µM] (inactive)
65 | O=C(Cc1ccccc1)NC(NCCc1ccccc1)C(Cl)(Cl)Cl (stereo unspecified) | 14.1 µM (active) | 
66 | CCOc1ccc(OCC)c(-c2c(=O)n(OCc3ccccc3C(=O)OC)c3ccccc3[n+]2[O-])c1 |  | 15.3% (inactive)
67 | CN(C)CCCN1CCC2(CCC(C(C)(C)C)CC2)CC1 |  | 9.19% [at 11.4 µM] (inactive)
68 | Cc1ccc(C)c(N2CCN(C(=O)C3CCN(S(=O)(=O)c4cccc5nsnc45)CC3)CC2)c1 |  | -14.1% (inactive)
69 | CC(=O)N1CC2(CC2)CC1c1ccccc1 (stereo unspecified) |  | 0.5% (inactive)
70 | CN[C@@H](c1ccncc1)[C@@H](NC)c1ccncc1 |  | -10.1% [at 11.4 µM] (inactive)
71 | O=C(N/N=C/c1cccc(C(F)(F)F)c1)C1CCN(c2ncc(C(F)(F)F)cc2Cl)CC1 |  | 25.5% (inactive)
72 | CC1=C/C(=N/O)C([C@H]2C=C(C)CC(C)(C)[C@@H]2O)C(C)(C)C1 (stereo partly specified) |  | -8.52% [at 11.4 µM] (inactive)

Row | SMILES | AC50 | activity, negative = inhibition
73 | Cc1ccc[n+](CC(=O)c2cc3ccccc3oc2=O)c1 |  | -26% (inactive)
74 | O=C1COc2ccccc2CN1 | inactive | 
75 | CCC(Sc1nc(C)cc(=O)[nH]1)C(=O)Nc1nc2c(s1)CCCC2 (stereo unspecified) |  | -8.18% (inactive)
76 | CCN1CCc2c(sc(NC(=S)NC(=O)c3ccccc3)c2C#N)C1 |  | 1.83% (inactive)
77 | CSC1(SC2=NCCN2)SC2(NCCN2)S1 | 3.98 µM (active) | 
78 | CCOC(=O)CSc1nc2c(cnn2-c2ccc(C)cc2)c(=O)[nH]1 |  | 7.23% (inactive)
79 | COc1cccc(OC)c1OCCNC[C@@H]1COc2ccccc2O1 | 251 nM (active) and inactive | 
80 | CC(=O)Oc1ccccc1C(=O)Oc1ccccc1C(=O)O |  | 1.36% [at 25.6 µM] (inactive)
81 | CCCc1nn2c(=O)c(C(c3ccc(C)cc3)c3c(O)nc4sc(CCC)nn4c3=O)c(O)nc2s1 |  | 3.03% (inactive)
82 | Cn1c(CN2CCOCC2)nnc1SCc1ccccc1 |  | -4.83% (inactive)
83 | CC(C(=O)NCc1ccc2c(c1)OCO2)N1c2cccc3cccc(c23)S1(=O)=O (stereo unspecified) | 10 µM (active) | 
84 | CCOC(=O)c1sc2c(c1C)c(=O)c(C(=O)OCC)cn2CC |  | 2.44% (inactive)
85 | COCC(=O)N1CCC2(CC1)CN(Cc1ccc(C#N)cc1)C2 |  | -10.2% (inactive)
86 | C=CCOc1cccc(CNn2cn[nH]c2=S)c1 |  | 3.23% (inactive)
87 | CCCN1C[C@H](CSC)C[C@H]2c3cccc4[nH]cc(c34)C[C@@H]21 | 0.1 µM (active) | 
88 | O=C(C(Cc1ccccc1)N1C(=O)C2C3CCC(C3)C2C1=O)N1CCCCC1 (stereo unspecified) |  | -5.07% (inactive)
89 | CCOc1nc(NCCc2ccc(OC)c(OC)c2)nc(NC(C)(C)CO)n1 |  | -10.7% (inactive)
90 | c1ccc2c(NC3CC3)nc(-c3ccoc3)nc2c1 |  | -19.8% (inactive)
91 | COc1ccc(C(=O)Nc2cc(C(C)=O)c(/C=C/N(C)C)oc2=O)cc1 |  | -2.29% (inactive)
92 | CC(C)CCNC(=S)NC1CCCC1 |  | -17.1% (inactive)
93 | O=C(OCc1ccccc1)/C(=C/c1ccc(Cl)cc1)NC(=O)c1ccccc1Cl |  | 3.78% (inactive)
94 | CCNc1ncc2nc(-c3ccccc3)c(=O)n(CCC#N)c2n1 | 0.501 µM (active) | 
95 | COc1ccc(S(=O)(=O)N2CCCN(CCC(=O)Nc3cccc(C(F)(F)F)c3)CC2)cc1 | 8.91 µM (active) | 
96 | N#Cc1c[nH]n2c(=O)c3c(nc12)CCCC3 |  | -1.42% (inactive)
